# Screening results from PubChem.
# PI5P4K alpha inh: blocks human PI5P4K alpha kinase activity. P48426. PI5P4Kalpha enzyme, ADP-Glo luminescence, 60 min; stronger effect = lower value. max response, %. actives 1.2% (n = 330,000). AID 652105; active = max response of -50% or lower; inconclusive = between -30% and -50%; inactive = -30% or higher; note: value at the top dose of about 77 µM; % is set by controls: 0 for no effect and ±100 for the full control effect
#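 Quantitative HTS of the MLSMR library against PI5P4Kalpha with substrate. ATP added last at 5 microM final; room temperature, 60 minutes. Remaining ATP depleted, ADP converted and read as luminescence.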
# HP1b chromo inh: blocks HP1-beta chromodomain binding to methylated histone tails. P83916. AlphaScreen HP1-beta / biotin-H3K9me3 peptide binding. Potency, µM (top dose mostly 114 µM), without a hit: at the top dose activity change, negative = inhibition, usual class: inhibitors. actives 0.56% (n = 390,000). AID 540317; note: potency is the fitted concentration of half-maximal effect; nearly all actives have a fitted effect of over 70% in size
#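 Compound inhibition of the preformed complex between 50 nM HP1-beta and 50 nM biotinylated H3K9me3 peptide was read by AlphaScreen. Buffer was PBS pH 7.4 with 0.01% Tween-20. Incubations ran 30 min at room temperature, with 10 ug/mL donor/acceptor beads.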
# JMJD2E inh: blocks human JMJD2E demethylase activity; AID 2147; Potency, µM (series often up to 57.1 µM), without a hit: top-dose activity change, negative = inhibition, hits mostly inhibitors; B2RXH2; actives 1.6% (n = 230,000); JMJD2E catalytic domain, FDH-coupled NADH fluorescence (FDH is formaldehyde dehydrogenase); active = well fitted inhibition curve with a large enough effect, not every such curve was filed as active; inconclusive = small, poorly fitted or top-dose-only effect, or another doubt; inactive = no such curve, though single readings can be large or run the other way;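 note: potency is the fitted concentration of half-maximal effect; 0% = wells with enzyme and -100% = buffer wells without enzyme; nearly all actives have a fitted effect of over 50% in size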
# JMJD2A Tudor: inhibitors of human JMJD2A Tudor domain; O75164; AlphaScreen JMJD2A-Tudor / H3K4me3 peptide binding; Potency, µM (titrated, usually from 114 µM), for the others: top-dose activity change, negative = inhibition, most hits filed as inhibitors; actives 4.4% (n = 390,000); note: potency is the fitted concentration of half-maximal effect; % is set by controls: 0 for no effect and ±100 for the full control effect; nearly all actives have a fitted effect of over 50% in size
# L3MBTL1 inh: L3MBTL1 (human) inhibition; Q9Y468; AlphaScreen L3MBTL1–H3K9me1 peptide binding; Potency, µM (highest dose often 57.1 µM), for the others: top-dose activity, negative = inhibition, actives largely listed as inhibitors; actives 0.66% (n = 230,000); note: potency is the fitted concentration of half-maximal effect; % is set by controls: 0 for no effect and ±100 for the full control effect; nearly all actives have a fitted effect of over 60% in size
#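 AlphaScreen assay: L3MBTL1 (50 nM final) was preincubated 30 min at room temperature with biotinylated H3(1-15)K9me1 peptide (75 nM final), then 30 min with library compounds; streptavidin donor and nickel chelate acceptor beads (10 ug/mL final) added, 30 min dark.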
# BAZ2B block: blocks human BAZ2B. Potency, µM (series often up to 114 µM), for inactives: top-dose activity change, negative = inhibition, actives largely listed as inhibitors. actives 4.4% (n = 360,000). AlphaScreen BAZ2B-H3K14Ac peptide displacement; note: potency is the fitted concentration of half-maximal effect; % is set by controls: 0 for no effect and ±100 for the full control effect; nearly all actives have a fitted effect of over 60% in size
#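 Compounds, titrated to a top concentration of 110 uM, were incubated 30 min at room temperature with preformed BAZ2B/acetyl-K14 H3 peptide complex (50 nM each). Proximity signal was measured by AlphaScreen after 20 min with beads.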
# Active calls of the source: *; ? = inconclusive; . = not tested or not shown; [ ] = dose if it differs, or a comment. Only some compounds are listed: those with a hit (about 5.7% of all), similar ones and a draw of the others. Unless noted, calls come from the whole dose curve; as a rule, active = well fitted inhibition curve with a large enough effect; inconclusive = small, poorly fitted or top-dose-only effect; inactive = no such curve, though single readings can be large or run the other way.
SMILES,PI5P4K alpha inh,HP1b chromo inh,JMJD2E inh,JMJD2A Tudor,L3MBTL1 inh,BAZ2B block
COc1cc(CNCCN2CCOCC2)ccc1OCc1ccccc1Cl,-1,16%,2%,-21%,-2%,-10%
CCN(CC)c1ccc(NC(=O)CCNS(=O)(=O)c2ccc3c(c2)CCC(=O)N3)c(C)c1,7,?,.,?,.,35µM*
CC[n+]1c(/C=C/N(C)c2ccccc2)oc2ccc(F)cc21,-16,-3%,?,79µM*,-16%,-32%
Cc1cc2c(N)cccc2nn1,?,5%,?,-25%,.,79µM*
Cc1ccc(S(=O)(=O)N2CCN(C(=O)c3ccc(N4CCCCC4)c([N+](=O)[O-])c3)CC2)cc1,-1,-20%,.,?,.,?
COc1ccc(-c2cccc(NS(=O)(=O)c3cc(C)c(Cl)cc3C)c2)nn1,.,4%[57 µM],.,-29%,.,-11%
C#CCOCCOCCOCCNc1nc(N2CCN(C(=O)[C@H](CCCCN)n3cc([C@@H](N)[C@H](C)CC)nn3)CC2)nc(N2CCN(C(=O)[C@H](CCC(=O)O)n3cc([C@@H](N)CCCCN)nn3)CC2)n1,11,65%,.,?,3%,.
COc1ccc(NC(=O)CCCSc2ccccc2)cc1,5,45%,-6%,1%,18%,6%
COc1ccc(NS(=O)(=O)c2ccc(N3C(=O)CCC3=O)cc2)cc1,-2,36%,-1%,-14%,.,7%
Cc1c(C(=O)NCCc2ccc(Cl)cc2)sc2nc3n(c(=O)c12)CCCC3,.,53%,.,-33%,.,40µM*
Cn1c(=O)[nH]c(NC2CCCCC2)c(N=O)c1=O,2,45%,8%,89µM*,12%,?
Cc1ccc(C(=O)CSc2nnc(-c3ccco3)n2C)cc1,-56*,-17%,5%,8.9µM*,7%,-14%
CCc1ccc(NC2=CC(=O)C(=O)c3ccccc32)cc1,-10,?,.,45µM*,-13%,50µM*
O=C(Nc1ccc(F)cc1)Nc1csc2ccccc12,0,29%,-2%,-10%,.,0%
Cc1ccc(C(C)C)c(OCC#CCN2CCOCC2)c1,1,?,.,22µM*,3%,50µM*
CCOC(=O)C1CCCN(S(=O)(=O)c2ccc(Cl)nc2)C1 (stereo unspecified),6,52%,.,-1%,0%,5%
Cn1c(=O)c(=O)n(C)c2cc(N3CCOCC3)c(NS(=O)(=O)c3ccc(Cl)cc3)cc21,.,12%,.,-15%,.,-22%
C=C1c2cccc(O)c2C(O)=C2C(=O)[C@]3(O)C(O)=C(C(N)=O)C(=O)C(N(C)C)C3C(O)C12 (stereo partly specified),.,.,8.9µM*,.,.,.
Cc1c(C(=O)OC2CCC(C)CC2)[nH]c2c1C(=O)CC(c1ccc(N(C)C)cc1)C2 (stereo unspecified),.,-6%,.,-21%,.,-30%
Cc1cc(C(=O)OCC(=O)Nc2ccc(F)c(F)c2F)c(C)o1,-8,-11%,1%,20µM*,4%,2%
CCc1ccc(NC(=O)C2CCN(c3ccc(Sc4ccc(C)cc4)nn3)CC2)cc1,.,43%,.,1%,.,0%
Cc1ccccc1CN1C(=O)c2ccccc2Sc2ccc(C(=O)NC(C)c3ccccc3)cc21 (stereo unspecified),.,-11%,.,-19%,.,-9%
COC(=O)c1ccc(NS(=O)(=O)c2ccccc2)o1,6,8%,?,-27%,.,-31%
O=C(Cc1ccccc1)NCc1n[nH]c(=S)n1-c1ccccc1,-13,?,-2%,-17%[11.4 µM],.,-20%
Cn1c(-c2ccc(F)cc2)cnc1SCC(=O)N1CCCc2ccccc21,4,?,9%,-29%[57.1 µM],-17%,32µM*
COc1cc(/C=N/Nc2cccc3cccnc23)cc(OC)c1O,-4,?,?,?,.,28µM*
